Values joined by “and” are separate entries in the source; they are usually repeats but may differ in a detail not shown here. Identical values can stand only once. The whole screen tested about 5,500 compounds, of which about 2,000 (36%) were called active. About 18% were inconclusive and are not listed. Cut-off read from the data, not from the text of the source: active = normalized growth mostly below about 0.91 (no sharp cut-off); inconclusive = no clear call, values can overlap the other calls; inactive = mostly above about 0.92. The list shows a part of the results.
Assay: chemical genetic growth profiling, strain panel (AID 1159580);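 note: tested at 20 µM; growth read once vehicle control cultures reached saturation at 30 °C; 1 = growth at the plate median or of vehicle wells; lower values mean less growth of the strain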
Settings: S. cerevisiae deletion strains, growth OD
[1] = locus YAL013W, strain DEP1, hits give low values
[2] = locus YGR078C, strain PAC10, hits give low values
[3] = locus YJR075W, strain HOC1, hits give low values
[4] = locus YMR307W, strain GAS1, hits give low values
[5] = locus YPL055C, strain LGE1, hits give low values
[6] = locus YPL241C, strain CIN2, hits give low values
[7] = locus YAL040C, strain CLN3, hits give low values
[8] = locus YDR363W, strain ESC2, hits give low values
[9] = locus YER002W, strain NOP16, hits give low values
[10] = locus YNL153C, strain GIM3, hits give low values
[11] = locus YNL175C, strain NOP13, hits give low values
[12] = locus YNL197C, strain WHI3, hits give low values
[13] = locus YNL224C, strain SQS1, hits give low values
[14] = locus YOR083W, strain WHI5 (second series), hits give low values

Measured: normalized growth

CC1(C)O[C@@H]2CC3C4C[C@H](F)C5=CC(=O)C=C[C@]5(C)[C@@]4(F)[C@@H](O)C[C@]3(C)[C@]2(C(=O)CO)O1 (stereo not given in full)
inactive: [1] 1 | locus YAL021C, strain ccr4, hits give low values 1.01 | locus YAL026C, strain drs2, hits give low values 1 | locus YAL030W, strain snc1, hits give low values 1.01 | locus YBL061C, strain skt5, hits give low values 1.01 | locus YBR009C, strain hhf1, hits give low values 1.01 | locus YBR021W, strain FUR4, hits give low values 0.995 | locus YBR023C, strain chs3, hits give low values 1.03 | locus YBR171W, strain sec66, hits give low values 1.02 | locus YBR229C, strain ROT2, hits give low values 0.999 | locus YBR231C, strain swc5, hits give low values 1.01 | locus YBR279W, strain paf1, hits give low values 1.05 | locus YCL011C, strain gbp2, hits give low values 1.03 | locus YCL016C, strain dcc1, hits give low values 1.02 | locus YCL029C, strain bik1, hits give low values 1.01 | locus YCL061C, strain MRC1, hits give low values 1.03 | locus YCL069W, strain vba3, hits give low values 1.02 | locus YCR088W, strain abp1, hits give low values 1.01 | locus YDL005C, strain med2, hits give low values 1.02 | locus YDL035C, strain GPR1, hits give low values 0.982 | locus YDL040C, strain nat1, hits give low values 1.01 | locus YDL074C, strain BRE1, hits give low values 1 | locus YDL101C, strain DUN1, hits give low values 1.01 | locus YDL185W, strain tfp1, hits give low values 1.01 | locus YDL192W, strain arf1, hits give low values 1.01 | locus YDR001C, strain nth1, hits give low values 1.02 | locus YDR069C, strain doa4, hits give low values 1 | locus YDR101C, strain arx1, hits give low values 0.988 | locus YDR137W, strain rgp1, hits give low values 1.02 | locus YDR159W, strain sac3, hits give low values 0.973 | locus YDR162C, strain NBP2, hits give low values 0.993 | locus YDR195W, strain ref2 1.01 | locus YDR297W, strain sur2, hits give low values 1.01 | locus YDR318W, strain mcm21, hits give low values 1.02 | locus YDR334W, strain swr1, hits give low values 1.01 | locus YDR335W, strain msn5, hits give low values 1.02 | locus YDR388W, hits give low values 1.01 | locus YDR392W, strain spt3, hits give low values 0.975 | locus YDR502C, strain sam2, hits give low values 1.01 | locus YEL003W, strain gim4, hits give low values 1 | locus YEL037C, strain rad23, hits give low values 1.01 | locus YEL061C, strain CIN8 (second series), hits give low values 1.02 | locus YEL061C, strain CIN8, hits give low values 0.992 | locus YER015W, strain faa2, hits give low values 1.01 | locus YER016W, strain bim1, hits give low values 1.01 | locus YER110C, hits give low values 1.02 | locus YER111C, strain swi4, hits give low values 1.01 | locus YER155C, strain BEM2 (second series), hits give low values 1.02 | locus YER155C, strain BEM2, hits give low values 0.997 | locus YER167W, strain BCK2, hits give low values 1 | locus YFR010W, strain ubp6, hits give low values 1.01 | locus YGL078C, strain dbp3, hits give low values 1.02 | locus YGL086W, strain mad1, hits give low values 0.992 | locus YGL167C, strain pmr1, hits give low values 1.01 | locus YGL173C, strain kem1, hits give low values 1.01 | locus YGL227W, strain vid30, hits give low values 1.02 | locus YGL240W, strain doc1, hits give low values 0.997 | locus YGL248W, strain PDE1, hits give low values 1.01 | locus YGL253W, strain hxk2, hits give low values 1.01 | [2] 0.994 | locus YGR135W, strain pre9, hits give low values 1.07 | locus YGR252W, strain gcn5, hits give low values 1.07 | locus YHR013C, strain ard1, hits give low values 1.05 | locus YHR027C, strain rpn1, hits give low values 1.01 | locus YHR030C, strain SLT2, hits give low values 0.99 and 0.972 | locus YHR079C, strain IRE1 (second series), hits give low values 1.01 | locus YHR079C, strain IRE1, hits give low values 0.969 | locus YHR094C, strain hxt1, hits give low values 1.02 | locus YHR129C, strain ARP1, hits give low values 0.997 | locus YHR142W, strain chs7, hits give low values 1.03 | locus YHR200W, strain rpn10, hits give low values 1.02 | locus YIL066C, strain RNR3, hits give low values 0.993 | locus YIL073C, strain SPO22, hits give low values 1.02 | locus YIL125W, strain kgd1, hits give low values 1.01 | locus YIR030C, strain dcg1, hits give low values 1.02 | locus YJL092W, strain hpr5, hits give low values 1.02 | locus YJL095W, strain BCK1 (second series), hits give low values 1.02 | locus YJL095W, strain BCK1, hits give low values 1.01 and 0.978 | locus YJL115W, strain asf1, hits give low values 1.01 | locus YJL129C, strain trk1, hits give low values 1.02 | locus YJL134W, strain LCB3, hits give low values 1 | locus YJL154C, strain vps35, hits give low values 1.01 | locus YJL164C, strain tpk1, hits give low values 1.01 | locus YJL166W, strain qcr8, hits give low values 1.03 | locus YJL168C, strain set2, hits give low values 1.02 | locus YJL187C, strain SWE1 (second series), hits give low values 0.999 | locus YJL187C, strain SWE1, hits give low values 1.01 | locus YJR043C, strain POL32, hits give low values 0.988 | locus YJR066W, strain TOR1, hits give low values 0.952 | [3] 0.994 | locus YKL009W, strain mrt4, hits give low values 0.996 | locus YKL068W, hits give low values 1.01 | locus YKL085W, strain MDH1 (second series), hits give low values 1.01 | locus YKL085W, strain MDH1, hits give low values 1.01 | locus YKL160W, strain elf1, hits give low values 1.03 | locus YKL190W, strain CNB1, hits give low values 0.994 | locus YKR001C, strain vps1, hits give low values 1 | locus YKR026C, strain gcn3, hits give low values 1.01 | locus YKR091W, strain srl3, hits give low values 1.01 | locus YLL001W, strain dnm1, hits give low values 1.01 | locus YLL026W, hits give low values 1.01 | locus YLL041C, strain sdh2, hits give low values 1.01 | locus YLR027C, strain aat2, hits give low values 1.01 | locus YLR039C, strain RIC1, hits give low values 1.05 | locus YLR058C, strain SHM2, hits give low values 1.01 | locus YLR102C, strain apc9, hits give low values 1.02 | locus YLR113W, strain HOG1, hits give low values 0.994 | locus YLR221C, strain rsa3, hits give low values 1.02 | locus YLR258W, strain gsy2, hits give low values 1.01 | locus YLR262C, strain YPT6 (second series), hits give low values 1.04 | locus YLR262C, strain YPT6, hits give low values 0.968 | locus YLR268W, strain sec22, hits give low values 1.01 | locus YLR320W, strain mms22, hits give low values 1.04 | locus YLR330W, strain CHS5, hits give low values 1 | locus YLR342W, strain FKS1 (second series), hits give low values 1.01 | locus YLR342W, strain FKS1, hits give low values 1.02 | locus YLR357W, strain rsc2, hits give low values 1.01 | locus YLR370C, strain arc18, hits give low values 1.01 | locus YLR371W, strain rom2, hits give low values 1.01 | locus YLR384C, strain iki3, hits give low values 1.02 | locus YLR418C, strain cdc73, hits give low values 1.03 | locus YML016C, strain PPZ1, hits give low values 0.998 | locus YML032C, strain rad52, hits give low values 1.01 | locus YML120C, strain ndi1, hits give low values 1.03 | locus YML124C, strain tub3, hits give low values 1.01 | locus YMR058W, strain fet3, hits give low values 1.01 | locus YMR078C, strain ctf18, hits give low values 1.01 | locus YMR125W, strain sto1, hits give low values 1.03 | locus YMR129W, hits give low values 1.01 | locus YMR205C, strain PFK2, hits give low values 1.01 | locus YMR223W, strain ubp8, hits give low values 1.04 | locus YMR231W, strain pep5, hits give low values 1.01 | [4] 0.967 | locus YNL067W, strain RPL9B, hits give low values 0.993 | locus YNL071W, strain lat1, hits give low values 1.02 | locus YNL128W, strain TEP1, hits give low values 1.01 | locus YNL183C, strain NPR1, hits give low values 0.975 | locus YNL209W, strain ssb2, hits give low values 1.02 | locus YNL233W, strain BNI4, hits give low values 1 | locus YNL248C, strain rpa49, hits give low values 1.01 | locus YNL250W, strain rad50, hits give low values 1.05 | locus YNL271C, strain bni1, hits give low values 1.02 | locus YNL298W, strain CLA4, hits give low values 1.01 | locus YNL307C, strain MCK1, hits give low values 1.03 | locus YNL322C, strain KRE1 (second series), hits give low values 1.03 | locus YNR049C, strain mso1, hits give low values 1 | locus YNR052C, strain pop2, hits give low values 1.01 | locus YOL012C, strain htz1 0.765 | locus YOL147C, strain pex11, hits give low values 1.02 | locus YOR001W, strain rrp6, hits give low values 0.98 | locus YOR061W, strain CKA2, hits give low values 1.01 | locus YOR069W, strain VPS5, hits give low values 1 | locus YOR070C, strain gyp1, hits give low values 1.03 | locus YOR080W, strain dia2, hits give low values 1.02 | locus YOR083W, strain WHI5, hits give low values 1.04 | locus YOR106W, strain vam3, hits give low values 1.04 | locus YOR136W, strain idh2, hits give low values 1.01 | locus YOR144C, strain elg1, hits give low values 1.01 | locus YOR184W, strain ser1, hits give low values 1.02 | locus YOR231W, strain MKK1, hits give low values 0.986 | locus YOR265W, strain rbl2, hits give low values 1.01 | locus YOR270C, strain vph1, hits give low values 1.04 | locus YOR290C, strain snf2, hits give low values 0.985 | locus YOR316C, strain cot1, hits give low values 1.01 | locus YPL051W, strain arl3, hits give low values 1.01 | [5] 0.996 | locus YPL078C, strain atp4, hits give low values 1.02 | locus YPL106C, strain sse1, hits give low values 1.01 | locus YPL240C, strain hsp82, hits give low values 1.01 | [6] 1 | locus YPL256C, strain CLN2, hits give low values 0.987 | locus YPR119W, strain clb2, hits give low values 1.02 | locus YPR141C, strain kar3, hits give low values 1.01 | locus YPR163C, strain tif3, hits give low values 1.02 | locus YPR167C, strain met16, hits give low values 1.01 | strain wtn01, hits give low values 1.01

N=c1ccn2c(n1)OC1C(O)[C@@H](CO)O[C@H]12 (stereo not given in full)
inactive: [1] 0.99 | [7] 1 | [8] 0.986 | [9] 1.01 | [10] 1.02 | [11] 1 | [12] 1 | [13] 1.03 | locus YNL322C, strain KRE1, hits give low values 1 | [14] 1.03

CC(N)Cc1c[nH]c2ccc(OCc3cccs3)cc12 (stereo not given)
inactive: [1] 1 | [7] 1.02 | [8] 0.984 | [9] 1.02 | [2] 1.01 | [3] 1 | [4] 1.02 | [10] 1.02 | [11] 0.986 | [12] 1.01 | [13] 1.01 | [14] 0.981 | [5] 1 | [6] 1.01
